{"source": "the supplement of paper PMC5662767", "note": "Where a name gives a salt, the structure may show the parent alone.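 Further: flow cytometry read-out as median GFP intensity of gated cells, compounds added 30 min before Hh-conditioned or mock medium, mock-treated cells serving as unstimulated baseline.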", "data": [{"system": "Drosophila S2 cl14 SmoIP sensor cells", "assay": "normalized SmoIP GFP fluorescence (untreated unstimulated = 0%, untreated Hh-stimulated = 100%); higher = more Smo activation sensor fluorescence", "conditions": "stimulation: Hh conditioned medium (+Hh); compound concentration: 2 uM; 24 h", "units": {"normalized SmoIP GFP fluorescence": "%"}, "values": [{"smiles": "CC(C)CC(=O)Nc1n[nH]c2c1CN(C(=O)C1CCN(C)CC1)C2(C)C", "normalized SmoIP GFP fluorescence": 41.2}, {"smiles": "C[C@]12CCC(=O)C=C1[C@@H]1C[C@@H]1[C@H]1[C@@H]3[C@@H]4C[C@@H]4[C@@]4(CCC(=O)O4)[C@@]3(C)CC[C@@H]12", "note": "[Drospirenone]", "normalized SmoIP GFP fluorescence": 110}, {"smiles": "CC(C)n1c(/C=C/[C@@H](O)C[C@@H](O)CC(=O)O)c(-c2ccc(F)cc2)c2ccccc21", "note": "[Fluvastatin-Sodium(Lescol]", "normalized SmoIP GFP fluorescence": 78.2}, {"smiles": "CCCCOc1ccc(CC(=O)NO)cc1", "note": "[bufexamac]", "normalized SmoIP GFP fluorescence": 98.6}, {"smiles": "C=C(C)[C@@H]1CC[C@]2(C(=O)O)CC[C@]3(C)[C@H](CC[C@@H]4[C@@]5(C)CC[C@H](O)C(C)(C)[C@@H]5CC[C@]43C)[C@@H]12", "note": "[betulinic-acid]", "normalized SmoIP GFP fluorescence": 97}, {"smiles": "COc1ccc(Cn2ccc3ccc(C(=O)NO)cc32)cc1", "normalized SmoIP GFP fluorescence": 111}, {"smiles": "CC[C@H](Nc1ncnc2[nH]cnc12)c1nc2cccc(F)c2c(=O)n1-c1ccccc1", "normalized SmoIP GFP fluorescence": 126}, {"smiles": "CCCC(=O)Nc1ccc(OCC(O)CNC(C)C)c(C(C)=O)c1", "note": "(stereo unspecified) [acebutolol-hcl]", "normalized SmoIP GFP fluorescence": 106}, {"smiles": "NC(=O)c1ccc(I)c([N+](=O)[O-])c1", "normalized SmoIP GFP fluorescence": 115}, {"smiles": "CCOC(=O)C1=C(N)Oc2ccc(Br)cc2C1C(C#N)C(=O)OCC", "note": "(stereo unspecified)", "normalized SmoIP GFP fluorescence": 97.9}, {"smiles": "Cc1ccc(C(=O)Nc2cccc(C(F)(F)F)c2)cc1Nc1nc(-c2cccnc2)nc2c1cnn2C", "normalized SmoIP GFP fluorescence": 140}, {"smiles": "CCCS(=O)(=O)Nc1ccc(F)c(C(=O)c2c[nH]c3ncc(Cl)cc23)c1F", "normalized SmoIP GFP fluorescence": 108}, {"smiles": "O=c1sn(-c2cccc3ccccc23)c(=O)n1Cc1ccccc1", "note": "[tideglusib]", "normalized SmoIP GFP fluorescence": 101}, {"smiles": "Cc1ccccc1C(C(=O)NC1CCCCC1)N(C(=O)Cn1ccnc1C)c1cccc(F)c1", "note": "(stereo unspecified)", "normalized SmoIP GFP fluorescence": 111}, {"smiles": "C=CCc1ccc(O)c(-c2ccc(O)c(CC=C)c2)c1", "note": "[Honokiol]", "normalized SmoIP GFP fluorescence": 104}, {"smiles": "Cc1cccc(-c2[nH]c(C(C)(C)C)nc2-c2ccc3c(c2)OCO3)n1", "normalized SmoIP GFP fluorescence": 133}, {"smiles": "Cc1c(C(=O)Nc2ccc(N3C[C@@H](C)O[C@@H](C)C3)nc2)cccc1-c1ccc(OC(F)(F)F)cc1", "normalized SmoIP GFP fluorescence": 114}, {"smiles": "COc1ccc([C@@H]2CC(=O)c3c(O)cc(O)cc3O2)cc1O", "note": "[Hesperetin]", "normalized SmoIP GFP fluorescence": 111}, {"smiles": "Nc1ccccc1NC(=O)c1ccc(CNc2nccc(-c3cccnc3)n2)cc1", "note": "[MGCD0103(Mocetinostat)]", "normalized SmoIP GFP fluorescence": 214}, {"smiles": "O=C(c1cncc(Br)c1)N1CCC(N2CCCC2)CC1", "normalized SmoIP GFP fluorescence": 98.8}, {"smiles": "C[C@@H](NCCc1ccc(O)cc1)[C@@H](O)c1ccc(O)cc1", "note": "[Ritodrine-hydrochloride-Yutopar]", "normalized SmoIP GFP fluorescence": 144}, {"smiles": "O=C1c2ccccc2C(=O)c2c1ccc(O)c2O", "note": "[Alizarin]", "normalized SmoIP GFP fluorescence": 141}, {"smiles": "COc1cc(Nc2c(C#N)cnc3cc(OCCCN4CCN(C)CC4)c(OC)cc23)c(Cl)cc1Cl", "note": "[Bosutinib]", "normalized SmoIP GFP fluorescence": 143}, {"smiles": "O=C(O)C(O)Cc1ccc(O)c(O)c1", "note": "(stereo unspecified) [Sodium-Danshensu]", "normalized SmoIP GFP fluorescence": 93.6}, {"smiles": "O=C(Nc1ccc(S(=O)(=O)Nc2ccccc2Cl)c(Cl)c1)c1ccccn1", "normalized SmoIP GFP fluorescence": 131}, {"smiles": "c1ccc(-c2[nH]ncc2-c2ccnc3ccccc23)nc1", "normalized SmoIP GFP fluorescence": 101}, {"smiles": "Fc1cc(-c2cccc3ncc(-c4cnn(C5CCNCC5)c4)nc23)cc(F)c1CN1CCOCC1", "normalized SmoIP GFP fluorescence": 145}, {"smiles": "CCOC(=O)c1ccc(NC2CCCCC2)c(N)c1", "note": "[ferrostatin-1-fer-1]", "normalized SmoIP GFP fluorescence": 116}, {"smiles": "COc1ccc(-c2ccc3ncc4c(c3c2)n(-c2ccc(N3CCNCC3)c(C(F)(F)F)c2)c(=O)n4C)cn1", "normalized SmoIP GFP fluorescence": 66.3}, {"smiles": "COc1cc(OC)c2c(=O)[nH]c(-c3cc(C)c(OCCO)c(C)c3)nc2c1", "normalized SmoIP GFP fluorescence": 112}, {"smiles": "CN1CCc2c(c3ccccc3n2Cc2ccc(C(=O)NO)cc2)C1", "note": "[tubastatin-a-hcl]", "normalized SmoIP GFP fluorescence": 101}, {"smiles": "c1ccc2c(c1)CCCC2C1=NCCN1", "note": "(stereo unspecified) [tetrahydrozoline-hcl]", "normalized SmoIP GFP fluorescence": 115}, {"smiles": "FC(F)(F)c1ccc(/C=C/c2nc(COc3ccc(CCCCn4ccnn4)cc3)co2)cc1", "note": "[Mubritinib-TAK-165]", "normalized SmoIP GFP fluorescence": 149}, {"smiles": "CC(C)(F)C[C@H](N[C@@H](c1ccc(-c2ccc(S(C)(=O)=O)cc2)cc1)C(F)(F)F)C(=O)NC1(C#N)CC1", "note": "[Odanacatib-(MK0822)]", "normalized SmoIP GFP fluorescence": 110}, {"smiles": "CC(=O)N1CCN(CCOc2ccc(C3CCN(C4=Nn5c(nnc5C(F)(F)F)CC4)CC3)cc2)CC1", "normalized SmoIP GFP fluorescence": 192}, {"smiles": "CCc1c(O)cc(O)c(C(=O)c2ccc(OCCN3CCOCC3)c(OC)c2)c1CC(=O)N(CCOC)CCOC", "normalized SmoIP GFP fluorescence": 121}, {"smiles": "CN1[C@@H]2CC[C@H]1C[C@@H](OC(=O)c1c[nH]c3ccccc13)C2", "note": "[Tropisetron-hydrochloride]", "normalized SmoIP GFP fluorescence": 116}, {"smiles": "CN(NC(=O)CC(=O)NN(C)C(=S)c1ccccc1)C(=S)c1ccccc1", "note": "[Elesclomol]", "normalized SmoIP GFP fluorescence": 145}]}, {"system": "Drosophila S2 cl14 SmoIP sensor cells", "assay": "normalized SmoIP GFP fluorescence (untreated unstimulated = 0%, untreated Hh-stimulated = 100%); higher = more Smo activation sensor fluorescence", "conditions": "stimulation: mock conditioned medium (-Hh); compound concentration: 2 uM; 24 h", "units": {"normalized SmoIP GFP fluorescence": "%"}, "values": [{"smiles": "CC(C)CC(=O)Nc1n[nH]c2c1CN(C(=O)C1CCN(C)CC1)C2(C)C", "normalized SmoIP GFP fluorescence": 20.1}, {"smiles": "C[C@]12CCC(=O)C=C1[C@@H]1C[C@@H]1[C@H]1[C@@H]3[C@@H]4C[C@@H]4[C@@]4(CCC(=O)O4)[C@@]3(C)CC[C@@H]12", "note": "[Drospirenone]", "normalized SmoIP GFP fluorescence": 1.03}, {"smiles": "CC(C)n1c(/C=C/[C@@H](O)C[C@@H](O)CC(=O)O)c(-c2ccc(F)cc2)c2ccccc21", "note": "[Fluvastatin-Sodium(Lescol]", "normalized SmoIP GFP fluorescence": -7.6}, {"smiles": "CCCCOc1ccc(CC(=O)NO)cc1", "note": "[bufexamac]", "normalized SmoIP GFP fluorescence": -3.05}, {"smiles": "C=C(C)[C@@H]1CC[C@]2(C(=O)O)CC[C@]3(C)[C@H](CC[C@@H]4[C@@]5(C)CC[C@H](O)C(C)(C)[C@@H]5CC[C@]43C)[C@@H]12", "note": "[betulinic-acid]", "normalized SmoIP GFP fluorescence": -2.93}, {"smiles": "COc1ccc(Cn2ccc3ccc(C(=O)NO)cc32)cc1", "normalized SmoIP GFP fluorescence": -8.59}, {"smiles": "CC[C@H](Nc1ncnc2[nH]cnc12)c1nc2cccc(F)c2c(=O)n1-c1ccccc1", "normalized SmoIP GFP fluorescence": -12.7}, {"smiles": "CCCC(=O)Nc1ccc(OCC(O)CNC(C)C)c(C(C)=O)c1", "note": "(stereo unspecified) [acebutolol-hcl]", "normalized SmoIP GFP fluorescence": -3.5}, {"smiles": "NC(=O)c1ccc(I)c([N+](=O)[O-])c1", "normalized SmoIP GFP fluorescence": -5.22}, {"smiles": "CCOC(=O)C1=C(N)Oc2ccc(Br)cc2C1C(C#N)C(=O)OCC", "note": "(stereo unspecified)", "normalized SmoIP GFP fluorescence": 1.03}, {"smiles": "Cc1ccc(C(=O)Nc2cccc(C(F)(F)F)c2)cc1Nc1nc(-c2cccnc2)nc2c1cnn2C", "normalized SmoIP GFP fluorescence": -9.04}, {"smiles": "CCCS(=O)(=O)Nc1ccc(F)c(C(=O)c2c[nH]c3ncc(Cl)cc23)c1F", "normalized SmoIP GFP fluorescence": -0.0496}, {"smiles": "O=c1sn(-c2cccc3ccccc23)c(=O)n1Cc1ccccc1", "note": "[tideglusib]", "normalized SmoIP GFP fluorescence": -0.264}, {"smiles": "Cc1ccccc1C(C(=O)NC1CCCCC1)N(C(=O)Cn1ccnc1C)c1cccc(F)c1", "note": "(stereo unspecified)", "normalized SmoIP GFP fluorescence": -1.97}, {"smiles": "C=CCc1ccc(O)c(-c2ccc(O)c(CC=C)c2)c1", "note": "[Honokiol]", "normalized SmoIP GFP fluorescence": -9.22}, {"smiles": "Cc1cccc(-c2[nH]c(C(C)(C)C)nc2-c2ccc3c(c2)OCO3)n1", "normalized SmoIP GFP fluorescence": -6.97}, {"smiles": "Cc1c(C(=O)Nc2ccc(N3C[C@@H](C)O[C@@H](C)C3)nc2)cccc1-c1ccc(OC(F)(F)F)cc1", "normalized SmoIP GFP fluorescence": -12.2}, {"smiles": "COc1ccc([C@@H]2CC(=O)c3c(O)cc(O)cc3O2)cc1O", "note": "[Hesperetin]", "normalized SmoIP GFP fluorescence": -18.9}, {"smiles": "Nc1ccccc1NC(=O)c1ccc(CNc2nccc(-c3cccnc3)n2)cc1", "note": "[MGCD0103(Mocetinostat)]", "normalized SmoIP GFP fluorescence": 9}, {"smiles": "O=C(c1cncc(Br)c1)N1CCC(N2CCCC2)CC1", "normalized SmoIP GFP fluorescence": 1.35}, {"smiles": "C[C@@H](NCCc1ccc(O)cc1)[C@@H](O)c1ccc(O)cc1", "note": "[Ritodrine-hydrochloride-Yutopar]", "normalized SmoIP GFP fluorescence": -5.98}, {"smiles": "O=C1c2ccccc2C(=O)c2c1ccc(O)c2O", "note": "[Alizarin]", "normalized SmoIP GFP fluorescence": -7.96}, {"smiles": "COc1cc(Nc2c(C#N)cnc3cc(OCCCN4CCN(C)CC4)c(OC)cc23)c(Cl)cc1Cl", "note": "[Bosutinib]", "normalized SmoIP GFP fluorescence": 9.08}, {"smiles": "O=C(O)C(O)Cc1ccc(O)c(O)c1", "note": "(stereo unspecified) [Sodium-Danshensu]", "normalized SmoIP GFP fluorescence": -2.82}, {"smiles": "O=C(Nc1ccc(S(=O)(=O)Nc2ccccc2Cl)c(Cl)c1)c1ccccn1", "normalized SmoIP GFP fluorescence": 3.4}, {"smiles": "c1ccc(-c2[nH]ncc2-c2ccnc3ccccc23)nc1", "normalized SmoIP GFP fluorescence": 0.247}, {"smiles": "Fc1cc(-c2cccc3ncc(-c4cnn(C5CCNCC5)c4)nc23)cc(F)c1CN1CCOCC1", "normalized SmoIP GFP fluorescence": -4.08}, {"smiles": "CCOC(=O)c1ccc(NC2CCCCC2)c(N)c1", "note": "[ferrostatin-1-fer-1]", "normalized SmoIP GFP fluorescence": -3.05}, {"smiles": "COc1ccc(-c2ccc3ncc4c(c3c2)n(-c2ccc(N3CCNCC3)c(C(F)(F)F)c2)c(=O)n4C)cn1", "normalized SmoIP GFP fluorescence": -7.6}, {"smiles": "COc1cc(OC)c2c(=O)[nH]c(-c3cc(C)c(OCCO)c(C)c3)nc2c1", "normalized SmoIP GFP fluorescence": -3.16}, {"smiles": "CN1CCc2c(c3ccccc3n2Cc2ccc(C(=O)NO)cc2)C1", "note": "[tubastatin-a-hcl]", "normalized SmoIP GFP fluorescence": -1.83}, {"smiles": "c1ccc2c(c1)CCCC2C1=NCCN1", "note": "(stereo unspecified) [tetrahydrozoline-hcl]", "normalized SmoIP GFP fluorescence": -0.491}, {"smiles": "FC(F)(F)c1ccc(/C=C/c2nc(COc3ccc(CCCCn4ccnn4)cc3)co2)cc1", "note": "[Mubritinib-TAK-165]", "normalized SmoIP GFP fluorescence": -0.747}, {"smiles": "CC(C)(F)C[C@H](N[C@@H](c1ccc(-c2ccc(S(C)(=O)=O)cc2)cc1)C(F)(F)F)C(=O)NC1(C#N)CC1", "note": "[Odanacatib-(MK0822)]", "normalized SmoIP GFP fluorescence": -4.25}, {"smiles": "CC(=O)N1CCN(CCOc2ccc(C3CCN(C4=Nn5c(nnc5C(F)(F)F)CC4)CC3)cc2)CC1", "normalized SmoIP GFP fluorescence": 15}, {"smiles": "CCc1c(O)cc(O)c(C(=O)c2ccc(OCCN3CCOCC3)c(OC)c2)c1CC(=O)N(CCOC)CCOC", "normalized SmoIP GFP fluorescence": -12.4}, {"smiles": "CN1[C@@H]2CC[C@H]1C[C@@H](OC(=O)c1c[nH]c3ccccc13)C2", "note": "[Tropisetron-hydrochloride]", "normalized SmoIP GFP fluorescence": -14.9}, {"smiles": "CN(NC(=O)CC(=O)NN(C)C(=S)c1ccccc1)C(=S)c1ccccc1", "note": "[Elesclomol]", "normalized SmoIP GFP fluorescence": 17.1}]}]}
